High-throughput results (PubChem BioAssay)
dFosB act: activators of delta FosB homodimer, primary screen, biochemical, fluorescence polarization, TAMRA-CDK5 oligo, single point. purified delta FosB; percent of positive-control signal above neutral wells. 0.99% of 340,000 active. Protein FosB (Mus musculus), P13346. activation, % at 25 µM. AID 493131, 2011;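 active = mean activation above about 17%, with every replicate also reaching it, limit read from the data, passing the limit was not always enough; inconclusive = only one of the two conditions met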
DENV2 CPE: inhibitors of DENV2 cytopathic effect, primary screen, cell-based, plate reader, single concentration; DENV2-infected cells, cytopathic effect rescue; CPE inhibition, % at 9.99 µM; 1.7% of 350,000 active; in the data active = CPE inhibition above about 20%, passing the limit was not always enough; inconclusive = no clear call, values can overlap the other calls; tested in BHK-21 cells
RAD52 inh: RAD52 DNA annealing inhibitors, primary screen, biochemical, FRET, single point, set 2 | DNA repair protein RAD52 homolog (Homo sapiens), P43351 | recombinant RAD52 DNA annealing, FRET fluorescence | inhibition, % at 18.7 µM | 0.46% of 360,000 active | AID 651710, 2012;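 active = every replicate showing at least 50% inhibition; inconclusive = mean inhibition at least 50% but not in every replicate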
AF4-AF9 inh: inhibitors of AF4 peptide binding to AF9, primary screen, biochemical, AlphaScreen, biotin-AF4 peptide, FLAG-AF9, single point. Protein AF-9 (Homo sapiens), P42568. inhibition, % at 10 µM. 0.47% of 350,000 active. AID 651704, 2012;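 active = every replicate reaching a set inhibition limit, whatever the replicate mean, cut at about 25% in these data; inconclusive = mean inhibition reaches that limit but some replicates miss it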
Target sequence (P42568 whole entry, looked up): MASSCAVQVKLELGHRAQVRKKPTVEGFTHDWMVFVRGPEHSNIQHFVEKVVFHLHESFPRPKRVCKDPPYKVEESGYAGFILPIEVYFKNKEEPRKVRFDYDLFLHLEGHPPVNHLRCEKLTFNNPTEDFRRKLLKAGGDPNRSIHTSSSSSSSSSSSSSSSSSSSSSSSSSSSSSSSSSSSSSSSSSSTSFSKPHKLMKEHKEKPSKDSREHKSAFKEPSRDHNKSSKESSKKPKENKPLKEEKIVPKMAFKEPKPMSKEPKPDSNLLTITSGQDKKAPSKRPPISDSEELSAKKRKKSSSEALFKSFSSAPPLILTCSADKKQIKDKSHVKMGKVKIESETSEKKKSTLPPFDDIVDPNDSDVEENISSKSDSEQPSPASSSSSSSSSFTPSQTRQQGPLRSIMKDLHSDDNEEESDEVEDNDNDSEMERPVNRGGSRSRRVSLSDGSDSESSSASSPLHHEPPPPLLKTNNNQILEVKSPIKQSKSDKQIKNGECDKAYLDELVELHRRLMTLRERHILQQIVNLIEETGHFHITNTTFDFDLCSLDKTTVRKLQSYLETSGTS
RAD54 inh: inhibitors of human RAD54 branch migration, primary screen, biochemical, fluorescence, single point; inhibition, % at 10.4 µM; DNA repair and recombination protein RAD54-like (Homo sapiens), Q92698; RAD54 Holliday junction branch migration, FAM/BHQ fluorescence; 0.14% of 360,000 active;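 active = mean normalized replicate activity at least 40 and at least half of replicates scoring 40 or more; inconclusive = only one of the two criteria met; inactive = mean below 40 and under half of replicates reaching 40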;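 also: inhibitors cause a drop in the FAM fluorescence signal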
GSIS activator: GLuc luminescence reporter in INS-1E cells, primary screen for activators of glucose-dependent secretion of insulin | INS-1E GLuc reporter insulin secretion, 2-3 h | activation, % at 16.6 µM | 0.61% of 370,000 active | AID 743287, 2014;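 active = lowest replicate activation of at least 40%, so every replicate reaches that level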
Rad54 DNA ctr: DNA binding of candidate compounds, dose response, artefact control for RAD54 inhibitor project, biochemical, fluorescence polarization, cherry-pick; Acridine orange-DNA displacement, 20 min; shares compounds with RAD54 inh; 8% of 460 active; AC50, µM (doses to about 35 µM);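 active = signal drop giving an AC50 within twice the top valid tested concentration of each sample, actives reach about 35 µM in these data; inactive = activity opposite to expected, plus the rest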;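 also: polarization loss reports compound binding to salmon sperm DNA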
RAD52 DNA ctr: DNA-binding compounds via dye displacement, dose response, artefact control for RAD52 inhibitor project, biochemical, fluorescence polarization, cherry-pick; AID 652128, 2013; 8% of 1,000 active; shares compounds with RAD52 inh; Salmon sperm DNA/acridine orange FP displacement; AC50, µM;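 active = fitted half-maximal concentration for signal loss at or below twice the highest dose tested, in every separate run, actives reach about 64 µM in these data; inconclusive = runs disagree, or flat partial signal loss, or poor fit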
Large screens that a line does not name were inactive (follow-up assays come after a bar, where shown); ! = repeats disagree. Rows were chosen to be rich in hits. Some 3.1% of all compounds tested hit in one or more screens of this group.

CC(C)NC(=O)N1C[C@@H]2[C@H](c3ccccc31)[C@@H](CO)N2C(=O)Nc1cccc(F)c1	none (no result: dFosB act)
CN(C)CCCNC(=O)[C@@H]1[C@@H](CO)[C@@H]2Cn3c(ccc(C4=CCCC4)c3=O)[C@H]1N2Cc1cocn1	none (no result: dFosB act)
CCCCN(CC)CCNC(=O)c1cc2c(-c3ccc(Cl)cc3)nn(C)c2s1	RAD52 inh 50, RAD54 inh 82, GSIS activator 67 | Rad54 DNA ctr inactive | RAD52 DNA ctr inactive
CN(C)CCNc1ncnc2c1sc1nc(N3CCCC3)c3c(c12)CC(C)(C)OC3	dFosB act inconclusive, RAD52 inh 88, RAD54 inh 97 | Rad54 DNA ctr inactive | RAD52 DNA ctr inactive
C[C@H]1CCCCO[C@@H](CN(C)C(=O)c2ccncc2)[C@@H](C)CN([C@@H](C)CO)C(=O)c2cc(NS(=O)(=O)c3ccccc3)ccc2O1	none (no result: dFosB act)
COc1ccc(Cc2c(-c3ccc(OC)c(OC)c3)nc3c(C)cc(Br)cn23)c(C)c1	RAD52 inh 52, RAD54 inh 60 (no result: dFosB act) | Rad54 DNA ctr inactive | RAD52 DNA ctr inactive
CN(C)CCCNc1c2ccccc2nc2ccccc12	dFosB act 72, RAD52 inh 87, RAD54 inh 99 | Rad54 DNA ctr 7.6µM | RAD52 DNA ctr 9.3µM
CCCN(CCC)CCNC(=O)c1cc2c(-c3ccc(Cl)cc3)nn(C)c2s1	RAD52 inh 52, RAD54 inh 61 | Rad54 DNA ctr inactive | RAD52 DNA ctr inactive
COc1cccc(-c2cnc3c(c2)C(=O)N([C@@H](C)CO)C[C@H](C)[C@H](CN(C)C(=O)CN(C)C)O3)c1	none (no result: dFosB act)
Cc1ccc(C(=O)c2oc3ccc(Cl)cc3c2NC(=O)CN2CCN(C)CC2)cc1	RAD52 inh 82, AF4-AF9 inh 31, RAD54 inh 82 | Rad54 DNA ctr inactive | RAD52 DNA ctr inactive
CCC(=O)N1C[C@H](C)[C@@H](OC)CN(C)C(=O)c2ccc(NC(=O)NC(C)C)cc2OC[C@H]1C	none (no result: dFosB act)
CCN(CC)CCNc1ccc(CO)c2sc3ccccc3c(=O)c12	RAD52 inh 54, RAD54 inh 100 (no result: GSIS activator) | Rad54 DNA ctr 29µM | RAD52 DNA ctr 22µM
CCN(CC)Cc1cc(Nc2ccnc3cc(Cl)ccc23)ccc1O	dFosB act 44, RAD52 inh 88!, RAD54 inh 75! | Rad54 DNA ctr inactive | RAD52 DNA ctr inactive
CN(C)CCNc1ncnc2sc(-c3ccccc3)cc12	RAD52 inh 59, RAD54 inh 67 | Rad54 DNA ctr inactive | RAD52 DNA ctr inactive
Cc1cccc(S(=O)(=O)N2C[C@@H](O)COC[C@H]3O[C@@H](CC(=O)NCc4ccncn4)CC[C@@H]32)c1	none (no result: dFosB act)
Cc1ccc(-c2nc(NCCCN(C)C)c3ccccc3n2)cc1	RAD52 inh 84, RAD54 inh 83 (no result: dFosB act) | Rad54 DNA ctr inactive | RAD52 DNA ctr inactive
O=C(CN1C(=O)S/C(=C\c2ccc(Cl)cc2)C1=O)NCCCn1ccnc1	none
CCc1cnc(N2[C@H](C#N)[C@@H](c3ccc(-c4cccc(F)c4)cc3)[C@H]2CO)s1	none (no result: dFosB act)
COc1ccc(C(CNC(=O)c2oc3ccccc3c2C)N2CCCC2)cc1 (stereo not drawn)	none
CCC(=O)N[C@@H]1C=C[C@H](CC(=O)NCc2ccccc2F)O[C@H]1CO	none (no result: dFosB act)
COc1cc(C(=O)NC2CCN(C)CC2)ccc1Nc1ncc2c(n1)N(C1CCCCC1)CCC(=O)N2C	RAD52 inh 97, RAD54 inh 78 | Rad54 DNA ctr inactive | RAD52 DNA ctr inactive
CN(C)C(=O)C[C@H]1C[C@H]2c3cc(NC(=O)C4CCC4)ccc3O[C@H]2[C@@H](CO)O1	none (no result: dFosB act)
Cc1[nH]ccc2cc3nc4ccccc4c3cc12	RAD52 inh 101, RAD54 inh 83 (no result: dFosB act, GSIS activator) | Rad54 DNA ctr inactive | RAD52 DNA ctr inconclusive
CSc1nsc(SCC(=O)Nc2ccc(Cl)c(C(=O)O)c2)n1	none
COc1cccc(-c2cc3nc(NCCN4CCCC4)n(C)c(=O)c3s2)c1	RAD52 inh 89, RAD54 inh 70 (no result: dFosB act) | Rad54 DNA ctr inactive | RAD52 DNA ctr inactive
CCN1CCN(c2ccc(NC(=O)c3cc4ccccc4cc3OC)cc2C)CC1	DENV2 CPE inconclusive, RAD52 inh 83, RAD54 inh 54 | Rad54 DNA ctr inactive | RAD52 DNA ctr inactive
c1ccc(CNc2ncnc3ccccc23)cc1	none (no result: GSIS activator)
CCOc1ccc(Oc2ccc(S(=O)(=O)N3CCOCC3)cc2NC(=O)C2=COCCO2)cc1	DENV2 CPE inconclusive
CCCC(=O)Nc1ccc2c(c1)C(=O)N(C)[C@H]1CC[C@H](CC(=O)NCc3ccccc3F)O[C@H]1CO2	none (no result: dFosB act, RAD52 inh, AF4-AF9 inh)
CCc1ccc2nc3nc(C)cc(C)c3c(N)c2c1	dFosB act inconclusive, RAD52 inh 83, RAD54 inh 88 | Rad54 DNA ctr inactive | RAD52 DNA ctr inactive
Cn1c(NCCN2CCCC2)nc2cc(-c3ccccc3)sc2c1=O	RAD52 inh 52, RAD54 inh inconclusive (no result: dFosB act, GSIS activator) | Rad54 DNA ctr inactive | RAD52 DNA ctr inactive
CCN(CC)CC(O)c1ccc2ccc3ccc(O)cc3c2c1 (stereo not drawn)	RAD52 inh 72, RAD54 inh 68 | Rad54 DNA ctr inactive | RAD52 DNA ctr inactive
N=C1/C(=C/c2cccn2-c2ccc([N+](=O)[O-])cc2)C(=O)N=C2SC=CN12	none (no result: RAD54 inh)
CCC(=O)N[C@H]1C=C[C@H](CC(=O)NCCN2CCCCC2)O[C@H]1CO	none (no result: dFosB act)
c1ccc(CNc2c3ccccc3nc3ccccc23)cc1	dFosB act 38, RAD52 inh 84, RAD54 inh 83 | Rad54 DNA ctr 29µM | RAD52 DNA ctr inconclusive
C[C@@H]1CN([C@@H](C)CO)C(=O)c2cc(NC(=O)CCC(F)(F)F)ccc2O[C@H]1CN(C)CC1CCCCC1	none (no result: dFosB act)
COc1ccc(Nc2nc(NCC3CCCO3)c3ccccc3n2)c(OC)c1 (stereo not drawn)	dFosB act inconclusive, RAD52 inh 54, RAD54 inh inconclusive | Rad54 DNA ctr inactive | RAD52 DNA ctr inactive
C[C@H](O)C#Cc1cnc2c(c1)C(=O)N([C@@H](C)CO)C[C@@H](C)[C@@H](CN(C)Cc1ccc(-c3ccccc3)cc1)O2	none (no result: dFosB act)
CN(C)c1ccc2c(c1)[C@@H]1C[C@H](CC(=O)NCc3ccc(Cl)cc3)O[C@@H](CO)[C@@H]1O2	none (no result: dFosB act, RAD54 inh)
Cc1ccccc1S(=O)(=O)N1C[C@@H](O)COC[C@@H]2O[C@H](CC(=O)N3CCC(Cc4ccccc4)CC3)CC[C@H]21	none (no result: dFosB act)
